POLI inh: DNA polymerase iota (human) inhibition; Q9UNA4; Pol iota fluorescent replication assay, 10 min; Potency, µM (top dose mostly 115 µM), inactives show at the highest dose activity, negative = inhibition, most hits filed as inhibitors; actives 1% (n = 390,000)
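Pol iota at 10 nM preincubated 15 min with compounds at room temperature; reaction started with fluorescent substrate, 50 nM final. Fluorescence read kinetically at 0 and 10 min; buffer-only wells as negative control.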
APE1 inh: APE1 (human) endonuclease inhibition; P27695; recombinant APE1, TAMRA/BHQ-2 abasic DNA cleavage fluorescence; Potency, µM (titrated, usually from 65.8 µM), without a hit: top-dose activity change, negative = inhibition, most hits filed as inhibitors; actives 0.35% (n = 350,000); AID 2517;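 further: plate controls were vehicle for no effect and reference inhibitor for full effect; nearly all actives have a fitted effect of over 55% in size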
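Activity was derived from the fluorescence gain between first and third kinetic reads (60 s intervals, ex 525/em 598 nm) after 50 nM THF-abasic TAMRA/BHQ-2 duplex was added to 0.75 nM APE1 preincubated 15 min with compound.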
Pol eta inh: blocks human DNA polymerase eta activity; recombinant Pol eta, fluorescent DNA replication assay; Potency, µM (highest dose often 114 µM), without a hit: at the highest dose activity change, negative = inhibition, hits mostly inhibitors; Q9Y253; actives 1.2% (n = 390,000); AID 588591; further: on the % scale 0 is the no-effect control and ±100 the full control effect
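Pol eta (10 nM) was preincubated with compounds for 15 min at room temperature, after which fluorescent replication substrate (50 nM final) was added to start the reaction. Fluorescence was read kinetically at 0 and 10 min.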
POLK inh: inhibitors of human DNA polymerase kappa; Q9UBT6; purified Pol kappa, fluorescent DNA synthesis assay, 10 min; Potency, µM (doses to about 107 µM), inactives show at the top dose activity, negative = inhibition, actives largely listed as inhibitors; actives 0.53% (n = 400,000); AID 588579; further: on the % scale 0 is the no-effect control and ±100 the full control effect
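Kinetic fluorescence screen: compound preincubated 15 min RT with 10 nM enzyme; 50 nM substrate (final) initiates; reads at 0/10 min.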
GLS inhibitor: glutaminase GLS (human) inhibition. GLS enzymatic activity, qHTS titration. Potency, µM (doses to about 45.5 µM), for the others: at the highest dose activity change, negative = inhibition, actives largely listed as inhibitors. actives 0.21% (n = 410,000). AID 624170; further: on the % scale 0 is the no-effect control and ±100 the full control effect
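hKGA in 45 mM KH2PO4 pH 8.2, 0.02% Tween-20 with pin-transferred compounds; 1 mM L-glutamine (stock) plus glutamate oxidase/HRP/Amplex Red coupling added. Fluorescence read initially and after 30 min at RT.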
POLB inh: blocks human DNA polymerase beta activity; Pol beta primer extension/strand displacement, fluorescence kinetic; P06746; actives 1.3% (n = 340,000); Potency, µM (series often up to 114 µM), for inactives: at the highest dose activity change, negative = inhibition, hits mostly inhibitors; further: on the % scale 0 is the no-effect control and ±100 the full control effect
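Kinetic readout of DNA synthesis with strand displacement by Pol beta. Compound and 10 nM enzyme sit 15 min at room temperature; 50 nM substrate starts the reaction, read immediately and at 10 min.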
An asterisk follows results filed as active; ? = inconclusive; · = not tested or not shown; [ ] = remark or other dose. Hits are enriched below; roughly 2.4% of the tested compounds scored in any of these assays. The call rests on the fitted dose curve; in most records, active means well fitted curve in the direction sought with a large enough effect; inconclusive means small, poorly fitted or top-dose-only effect, or another doubt; inactive means no such curve, though single readings can be large; an effect the other way counts as inactive or inconclusive. Potency means the concentration at half of the fitted maximal effect.

SMILES	POLI inh	APE1 inh	Pol eta inh	POLK inh	GLS inhibitor	POLB inh
COc1cccc(OCc2cc(=O)n3c(-c4ccccc4)csc3n2)c1	-29%	·	-22%	-24%	-4%	20µM*
COc1ccc(NS(=O)(=O)c2cc(NC(=O)COc3ccccc3)ccc2N2CCOCC2)cc1	-3%	-7%	-10%	-5%	4%	·
CN(C)c1ccc(O)c2c1CC1CC3[C@@H](N(C)C)C(=O)C(C(N)=O)C(=O)[C@]3(O)C(=O)C1C2=O (stereo partly specified)	?	39%	-6%	?	13%	·
CCOC(=O)C1=C(C)S/C(=C\N(C)C)C1=O	25µM*	21%	?	?	4%	?
COc1cc(/C=N/NC(=O)c2c(C)nc3ccc(Cl)cn23)cc(OC)c1OC	19%	-1%	-4%	-5%	?	57%
COc1ccc(CCn2c(=S)[nH]c3cc(C(=O)NCc4ccco4)ccc3c2=O)cc1OC	3%	-1%	?	-12%	-9%	22µM*
O=C(N/N=C\c1ccc(Br)o1)C1COc2ccccc2O1 (stereo unspecified)	45µM*	?	45µM*	-74%	-26%	35µM*
CCCCNC1=CC(=O)C(NCCCC)=CC1=O	32µM*	·	-26%	-2%	?	·
C=CC(O)(C#CCN(CC)CC)c1ccccc1 (stereo unspecified)	4%	1%	-2%	-14%	5%	-15%
CCN(CC)Cc1c(C(=O)N/N=C(\C)c2ccncc2)nnn1-c1nonc1N	-9%	2%	-5%	0%	0%	28%
C=CCn1c(SCC(=O)NNC(=O)Nc2ccc(C)cc2)nnc1-c1ccccc1	10%	-6%	-6%	8%	19%	-8%
Cc1ccc(NC(=O)Cn2c(O)c(N=NC(=O)c3cc([N+](=O)[O-])ccc3O)c3ccccc32)cc1	·	7%	·	·	·	-18%
O=C(Nc1cnn(Cc2ccc(F)cc2)c1)C(c1ccccc1)c1ccccc1	79µM*	-3%	-9%	-5%	6%	4%
COc1cc(/C=C2\SC(=O)N(CC(=O)Nc3ccccc3F)C2=O)cc(Cl)c1O	?	-8%	50µM*	?	-13%	?
COc1ccc2oc(=O)c(/C(C)=N/Nc3nc(-c4cc(C)ccc4C)cs3)cc2c1	16%	7%	-10%	1%	-14%	-1%
C/C(CC(=O)Nc1cc(C)ccn1)=N\NC(=O)c1ccc(C(C)(C)C)cc1	33%	44%	0%	-4%	7%	16%
Cc1ccc2nc(-c3ccc(NC(=O)c4ccco4)cc3)[nH]c2c1	?	?	?	-29%	-2%	25µM*
CC(NC(=O)Nn1cnnc1)(C(F)(F)F)C(F)(F)F	7%	-2%	-17%	2%	7%	11%
COc1ccnc2c1c(=O)n(Cc1ccc(Cl)cc1Cl)c(=O)n2C	7%	44%	-20%	6%	11µM*	-19%
CC(C)(C)c1c(Cl)c(O)c(-c2ccccc2)c(=O)n1-c1ccccc1	1.1µM*	18%	9%	-12%	-4%	11%
COc1ccc(/C=N/NC(=O)CCC(=O)Nc2ccccc2)cc1OC	?	-3%	-2%	-30%	-6%	?
O=C(CNC(=O)COc1ccccc1)NCc1cccnc1	83%	11%	-8%	9%	2%	39%
CCOc1ccccc1NS(=O)(=O)c1cn(C)nc1C	89µM*	3%	-16%	-3%	-5%	-9%
Cn1nnnc1SCC1=C(C(=O)O)N2C(=O)[C@@H](NC(=O)[C@@H](O)c3ccccc3)[C@@H]2SC1	·	·	·	-16%[12 µM]	-10%[20 µM]	·
O=C(COc1ccc2c3c(c(=O)oc2c1)CCC3)Nc1ccc(CCO)cc1	?	-6%	50µM*	-3%	-16%	?
SMILES	POLI inh	APE1 inh	Pol eta inh	POLK inh	GLS inhibitor	POLB inh
O=C(NNC(=O)c1ccc2ccccc2c1)Nc1ccc(F)cc1	?	30%	-15%	-3%	18%	45µM*
C=CCN1C(=O)/C(=C/c2ccsc2)SC1=S	1%	1%	1%	-17%	1%	12%
COc1cccc(/C=C/C(=O)OCC(=O)c2ccc3c(c2)NC(=O)CO3)c1	10%	8%	-13%	11%	-3%	·
CCOc1cc(/C=N/N=C(N)N)ccc1OCc1ccc(Cl)cc1	13%	-5%	-16%	6%	-2%	79µM*
O=C(N/N=C/c1cc(Br)c(Br)o1)c1cccnc1	?	-4%	11µM*	?	-1%	32µM*
O=c1cc(-c2ccccc2)oc2c(O)c(O)ccc12	·	?	·	8.9µM*	·	·
O=C(CNC(=O)c1ccc(F)cc1)N/N=C/c1cc(Br)ccc1OC(=O)/C=C/c1ccco1	?	0%	56µM*	-19%	-15%	?
CC(C)(O)C#Cc1ccc(C(=O)N2CCCC(CNS(=O)(=O)c3cccs3)C2)o1 (stereo unspecified)	1%	61%	-2%	-13%	17%	2%
O=C(O)c1c(Cl)c(Cl)c(Cl)c(Cl)c1-c1c2cc(I)c(=O)c(I)c-2oc2c(I)c(O)c(I)cc12	·	14µM*	·	12µM*	14µM*	·
S=C1NCCOCCOCCOCCN1	-12%	-1%	-19%	-7%	-6%	31%
Cc1nc(NCc2ccco2)c(C#N)c2c1COC(C)(C)C2	?	-6%	8%	-3%	0%	1%
COc1ccc(/C=C2/SC(=S)N(Cc3ccccc3)C2=O)cc1O	-23%	-2%	-2%	-7%	9%	5%
Cc1cc(C)cc(NC(=O)c2cccnc2)c1	164%	14%	13%	-13%	7%	4%
CC(C)CCNC(=O)C1CCCCN1S(=O)(=O)c1ccc(F)cc1 (stereo unspecified)	-20%	15%	-2%	-13%	-6%	29%
CCOC(=O)c1cnc(NCc2ccc(OC)cc2OC)c2ccccc12	89µM*	·	-17%	-14%[60.1 µM]	5%	6%
COc1ccc(C(=O)C(=NN)c2ccccc2)cc1	·	·	-2%	·	0%	·
NC(=O)CC[C@@H]1NC(=O)[C@H](CO)NC(=O)c2cc([N+](=O)[O-])cc(I)c2OCC[C@@H](C(N)=O)NC1=O	17%	?	-7%	-17%	2%	-1%
C=CCn1c(SCC(=O)NCC2CCCO2)nc2scc(-c3ccccc3)c2c1=O (stereo unspecified)	-1%	20%	-13%	-5%	3%	2%
CCOC(=O)c1ccccc1NC(=O)Cn1cnc2c(cnn2-c2ccc(OC)cc2)c1=O	34%	·	-17%	-3%	-1%	·
COc1c2c(cc3oc(=O)c4c5ccc(O)cc5oc4c13)OC(C)(C)CC2	12%	·	-7%	12%	2%	·
